Data published in PubChem BioAssay (NCATS).
Records with an inconclusive call do not appear. Activity calls are given as the source filed them. Calls come from the whole dose curve; as a rule, active = well fitted curve in the direction sought with a large enough effect; inconclusive = small, poorly fitted or top-dose-only effect, or another doubt; inactive = no such curve, though single readings can be large; an effect the other way counts as inactive or inconclusive.

How the values were obtained:
[1] = Quantitative High-Throughput drug screen in 47 multiple myeloma cell lines against the NCATS MIPE library collection: KMS12BM_JCRB cell viability assay (AID 1918971); note: nearly all actives have a fitted effect of over 35% in size
How it was run: (§1)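 Myeloma cells (500 per well) were exposed to MIPE 4.0 compounds by pin transfer and incubated 48 hours at 37C, 5% CO2. Viability was read as ATP by CellTiter-Glo luminescence, normalised to DMSO (100%) and media-only (0%) wells.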

[2] = Quantitative High-Throughput drug screen in 47 multiple myeloma cell lines against the NCATS MIPE library collection: KMS12PE_JCRB cell viability assay (AID 1918972); note: nearly all actives have a fitted effect of over 30% in size
How it was run: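 CellTiter-Glo ATP luminescence gave viability after 48 h compound treatment at 37C of 500 multiple myeloma cells per well. Normalisation used DMSO-only wells as 100% and media-only wells as 0% viability; primary qHTS of approved and investigational drugs.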

[3] = Quantitative High-Throughput drug screen in 47 multiple myeloma cell lines against the NCATS MIPE library collection: KMS21BM_JCRB cell viability assay (AID 1918974); settings: ATP luminescence, 48 h; viability: at 45.8 µM (top of the series)
How it was run: (§2)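 Myeloma cell lines, 500 cells per well, exposed to MIPE 4.0 library compounds for 48 h at 37C, 5% CO2. Viability from ATP by CellTiter-Glo luminescence; normalised to DMSO (100%) and media-only (0%) wells.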

[4] = Quantitative High-Throughput drug screen in 47 multiple myeloma cell lines against the NCATS MIPE library collection: KMS26_JCRB cell viability assay (AID 1918975); note: nearly all actives have a fitted effect of over 45% in size
How it was run: as §1

[5] = Quantitative High-Throughput drug screen in 47 multiple myeloma cell lines against the NCATS MIPE library collection: MOLP8_DSMZ cell viability assay (AID 1918977); note: nearly all actives have a fitted effect of over 45% in size
How it was run: (§3)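 ATP-based CellTiter-Glo luminescence after 48 h drug exposure (37 °C, 5% CO2) of 500 myeloma cells per well. DMSO-only wells set 100% viability, media-only wells 0%; MIPE 4.0 library added by pin tool.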

[6] = Quantitative High-Throughput drug screen in 47 multiple myeloma cell lines against the NCATS MIPE library collection: NCIH929_DSMZ cell viability assay (AID 1918978); note: nearly all actives have a fitted effect of over 35% in size
How it was run: as §3

[7] = Quantitative High-Throughput drug screen in 47 multiple myeloma cell lines against the NCATS MIPE library collection: OCIMY1_PLB cell viability assay (AID 1918979); note: nearly all actives have a fitted effect of over 35% in size
How it was run: as §3

[8] = Quantitative High-Throughput drug screen in 47 multiple myeloma cell lines against the NCATS MIPE library collection: MM1S_ATCC cell viability assay (AID 1918980); note: nearly all actives have a fitted effect of over 45% in size
How it was run: as §3

[9] = Quantitative High-Throughput drug screen in 47 multiple myeloma cell lines against the NCATS MIPE library collection: MMM1_PLB cell viability assay (AID 1918976); note: nearly all actives have a fitted effect of over 35% in size
How it was run: as §3

[10] = Quantitative High-Throughput drug screen in 47 multiple myeloma cell lines against the NCATS MIPE library collection: KMS20_JCRB cell viability assay (AID 1918973); note: nearly all actives have a fitted effect of over 45% in size
How it was run: as §2
Potency is the fitted concentration of half-maximal effect.

Row | SMILES | Potency [1] | Potency [2] | Potency [3] | Potency [4] | Potency [5] | Potency [6] | Potency [7] | Potency [8] | Potency [9] | Potency [10]
1 | CC(=O)O[C@H]1C[C@@H]2CC[C@H]3[C@H]4C[C@H]([N+]5(C)CCCCC5)[C@@H](OC(C)=O)[C@@]4(C)CC[C@@H]3[C@@]2(C)C[C@H]1N1CCCCC1 | inactive | inactive | inactive | inactive | inactive | inactive | inactive | 6.62 µM (active) | – | –
2 | C#C[C@]1(O)CC[C@@H]2[C@@H]3CCC4=CC(=O)CC[C@@H]4[C@H]3CC[C@@]21CC | 1.48 µM (active) | inactive | – | inactive | 23.5 µM (active) | inactive | inactive | – | 9.35 µM (active) | –
3 | CCNC(=O)Nc1ccc(-c2nc3c(c(N4CCOC[C@H]4C)n2)CCN(C2COC2)C3)cc1 | 1.18 µM (active) | 5.26 µM (active) | 2.35 µM (active) | 1.66 µM (active) | 0.833 µM (active) | 0.526 µM (active) | 0.469 µM (active) | – | – | –
4 | C[N+](C)([O-])CCNc1ccc(NCC[N+](C)(C)[O-])c2c1C(=O)c1c(O)ccc(O)c1C2=O | 18.7 µM (active) | inactive | inactive | – | – | – | inactive | 20.9 µM (active) | – | –
5 | COc1ccc(CCC(=O)c2c(O)cc(O[C@@H]3O[C@H](CO)[C@@H](O)[C@H](O)[C@@H]3O[C@@H]3O[C@@H](C)[C@H](O)[C@@H](O)[C@@H]3O)cc2O)cc1O | inactive | inactive | inactive | inactive | – | – | inactive | – | inactive | –
6 | Cc1ccc(O)c(C(CCN(C(C)C)C(C)C)c2ccccc2)c1 (centres undefined) | inactive | inactive | 9.35 µM (active) | – | – | inactive | inactive | inactive | – | –
7 | CC[C@]12C=CCN3CC[C@@]4(c5cc([C@@]6(C(=O)OC)C[C@H]7C[C@@H](C(C)(F)F)CN(Cc8c6[nH]c6ccccc86)C7)c(OC)cc5N(C)[C@H]4[C@@](O)(C(=O)OC)[C@H]1OC(C)=O)[C@@H]32 | 0.0074 µM (active) | 0.0074 µM (active) | – | 1.48 µM (active) | 9.35 µM (active) | 0.469 µM (active) | 0.0469 µM (active) | 0.148 µM (active) | 4.69 µM (active) | –
8 | N=c1ccn2c(n1)O[C@H]1[C@@H](O)[C@@H](CO)O[C@H]12 | 0.059 µM (active) | 11.8 µM (active) | 2.96 µM (active) | inactive | – | 16.6 µM (active) | inactive | 2.64 µM (active) | – | –
9 | Nc1ncn([C@@H]2O[C@H](CO)[C@@H](O)[C@@H]2O)c(=O)n1 | 8.33 µM (active) | 1.32 µM (active) | 1.87 µM (active) | 13.2 µM (active) | – | 3.72 µM (active) | 14.8 µM (active) | 18.7 µM (active) | – | –
10 | COc1cc2ncnc(Nc3cccc(Br)c3)c2cc1OC | 0.0418 µM (active) | 14.8 µM (active) | – | 16.6 µM (active) | – | – | – | 0.0148 µM (active) | – | 0.743 µM (active)
11 | CC(C)Oc1ccc(C(=O)N[C@H](CNC(=O)CN(C)C)Cc2ccc(-c3cn4cccc([C@H](C)O)c4n3)cc2)cc1Cl | 0.743 µM (active) | 0.469 µM (active) | – | – | – | – | 2.64 µM (active) | 6.62 µM (active) | – | 0.235 µM (active)
12 | COc1cccc2c1C(=O)c1c(O)c3c(c(O)c1C2=O)C[C@@](O)(C(C)=O)C[C@H]3O[C@H]1C[C@H](N)[C@H](O)[C@H](C)O1 | 0.0662 µM (active) | 0.0662 µM (active) | – | 0.296 µM (active) | 0.132 µM (active) | 0.0469 µM (active) | 0.332 µM (active) | 0.0469 µM (active) | 0.166 µM (active) | –
13 | CN(C)CC(=O)N1CCC(c2ccc(NC(=O)c3ncc(C#N)[nH]3)c(C3=CCCCC3)c2)CC1 | inactive | 5.26 µM (active) | – | – | 5.26 µM (active) | 16.6 µM (active) | – | 2.35 µM (active) | – | 13.2 µM (active)
14 | NC(=O)N1CCC(CC(=O)N2CCC([C@H]3c4ncc(Br)cc4CCc4cc(Cl)cc(Br)c43)CC2)CC1 | 18.7 µM (active) | 11.8 µM (active) | 13.2 µM (active) | 20.9 µM (active) | – | – | 20.9 µM (active) | 16.6 µM (active) | 16.6 µM (active) | –
15 | C=C1C(=CC=C2CCC[C@]3(C)[C@@H]([C@H](C)CCCC(C)(C)O)CC[C@@H]23)C[C@@H](O)C[C@@H]1O | 20.9 µM (active) | 6.62 µM (active) | – | 18.7 µM (active) | 16.6 µM (active) | 3.72 µM (active) | inactive | – | 20.9 µM (active) | –
16 | N#Cc1c(NC(=O)c2cccc3ccccc23)sc2c1CCCC2 | 0.526 µM (active) | 0.332 µM (active) | 0.526 µM (active) | 3.32 µM (active) | – | 2.35 µM (active) | – | 1.05 µM (active) | 5.26 µM (active) | –

Row | SMILES | Potency [1] | Potency [2] | Potency [3] | Potency [4] | Potency [5] | Potency [6] | Potency [7] | Potency [8] | Potency [9] | Potency [10]
17 | CC(=O)O[C@H]1C[C@@H]2CC[C@H]3[C@H]4C[C@H]([N+]5(C)CCCCC5)[C@@H](OC(C)=O)[C@@]4(C)CC[C@@H]3[C@@]2(C)C[C@H]1[N+]1(C)CCCCC1 | inactive | inactive | – | – | – | inactive | inactive | – | – | inactive
18 | Cc1[nH]c(C=C2C(=O)Nc3ccccc32)c(C)c1CCC(=O)O | 5.9 µM (active) | 9.35 µM (active) | 11.8 µM (active) | – | – | 7.43 µM (active) | – | 0.0833 µM (active) | – | –
19 | O=C1NCCc2[nH]c(-c3ccncc3)cc21 | 3.72 µM (active) | 6.62 µM (active) | – | 3.32 µM (active) | 1.66 µM (active) | 2.64 µM (active) | 5.9 µM (active) | 3.72 µM (active) | 16.6 µM (active) | –
20 | CC(=O)[C@]1(O)Cc2c(O)c3c(c(O)c2[C@@H](O[C@H]2C[C@H](N)[C@@H](O)[C@H](C)O2)C1)C(=O)c1ccccc1C3=O | 0.235 µM (active) | 2.09 µM (active) | – | 0.264 µM (active) | 0.132 µM (active) | 0.166 µM (active) | 0.743 µM (active) | 0.0166 µM (active) | 0.148 µM (active) | –
21 | CNC(=O)Nc1ccc(-c2nc(N3CC4CCC(C3)O4)c3cnn(C4CCC5(CC4)OCCO5)c3n2)cc1 | 0.0066 µM (active) | 0.0743 µM (active) | 0.0418 µM (active) | 1.18 µM (active) | 0.0093 µM (active) | – | 0.935 µM (active) | 0.0148 µM (active) | 0.0093 µM (active) | –
22 | CC(C)c1cc(C(C)C)c(CC(=O)NS(=O)(=O)Oc2c(C(C)C)cccc2C(C)C)c(C(C)C)c1 | 16.6 µM (active) | 6.62 µM (active) | – | 26.4 µM (active) | 20.9 µM (active) | inactive | 20.9 µM (active) | – | 33.2 µM (active) | –
23 | CON=C(C(=O)N[C@@H]1C(=O)N2C(C(=O)O)=C(Cn3ccc(=N)n3CCO)CS[C@H]12)c1csc(N)n1 | inactive | inactive | inactive | inactive | – | inactive | – | inactive | – | –
24 | COC(=O)C=CC(=O)OC | inactive | inactive | – | – | – | 0.264 µM (active) | – | 1.66 µM (active) | – | 2.64 µM (active)
25 | Cc1ncc(-c2ccnc(Nc3ccc(S(C)(=O)=O)cc3)n2)n1C(C)C | 4.18 µM (active) | 2.96 µM (active) | – | 2.64 µM (active) | 1.32 µM (active) | 2.09 µM (active) | 6.62 µM (active) | 2.64 µM (active) | 4.69 µM (active) | –
26 | CN(C)c1ccc(C(=O)NCCCCCCC(=O)NO)cc1 | 0.235 µM (active) | 0.0935 µM (active) | 0.0418 µM (active) | 2.96 µM (active) | 0.743 µM (active) | 0.833 µM (active) | 1.87 µM (active) | 0.833 µM (active) | – | –
27 | Oc1cc(-c2nc(-c3ccccc3)[nH]c2-c2ccncc2)ccc1Cl | 20.9 µM (active) | 14.8 µM (active) | 3.32 µM (active) | 16.6 µM (active) | 16.6 µM (active) | 3.72 µM (active) | 10.5 µM (active) | 4.69 µM (active) | – | –
28 | CC(C)c1cnn2c(NCc3ccccc3)cc(NCCCCCCN)nc12 | 26.4 µM (active) | 18.7 µM (active) | 23.5 µM (active) | 14.8 µM (active) | – | – | – | 3.32 µM (active) | – | –
29 | CC(=O)O[C@]1(C(C)=O)CC[C@H]2[C@@H]3C=C(C)C4=CC(=O)CC[C@]4(C)[C@@H]3CC[C@@]21C | 9.35 µM (active) | 11.8 µM (active) | – | inactive | – | 7.43 µM (active) | inactive | – | 18.7 µM (active) | –
30 | C[C@H](NCc1ccc2c(c1)nc(NC(=O)c1ccc(-c3cn[nH]c3)s1)n2CCc1ccccc1)C(C)(C)C | 2.35 µM (active) | 0.743 µM (active) | – | 1.87 µM (active) | 0.59 µM (active) | 1.05 µM (active) | 1.87 µM (active) | 1.66 µM (active) | 2.35 µM (active) | –
31 | CCCCCCCCc1ccc(CCC(N)(CO)CO)cc1 | 14.8 µM (active) | 7.43 µM (active) | – | 16.6 µM (active) | 14.8 µM (active) | 7.43 µM (active) | 23.5 µM (active) | 7.43 µM (active) | 13.2 µM (active) | –
